This is one part of a sample in which hits are shown more often than they occur.
HTT aggregate = inhibitors of mutant huntingtin aggregate formation in PC12 cells. PC12 HttQ103-GFP aggregates, Acumen cytometry, 40 h. 220,000 compounds, 1.1% hits. Potency, µM (highest dose often 46.1 µM), hits mostly inhibitors. AID 1688; note: nearly all actives have a fitted effect of over 60% in size
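Inducible Q103 Huntingtin exon 1–GFP PC12 line, 1500 cells/well in phenol red free DMEM with 5% equine and 5% calf serum. Tebufenozide 100 nM induced expression; compounds titrated; aggregates quantified by cytometry.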
PINK1 expr mod = PINK1 expression modulation | PINK1 immunofluorescence, high-content cytometry, 24 h | Potency, µM (series often up to 76.6 µM), usual class: activators | 410,000 compounds, 0.2% hits; active = well fitted activation curve with a large enough effect; inconclusive = small, poorly fitted or top-dose-only effect; cell line not stated here; note: nearly all actives have a fitted effect of over 65% in size
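Stable cell line treated 24 h with compounds at 5 concentrations (CCCP controls), then fixed and immunostained for PINK1 plus nuclear and cell stains; PINK1 immunofluorescence quantified by laser-scanning microplate cytometry.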
Epigenetic derep = regulators of epigenetic silencing causing reporter derepression in mouse cells; murine LDR cells, GFP reporter derepression, 30 h; Potency, µM (highest dose often 53.9 µM), usual class: activators; 280,000 compounds, 0.2% hits; note: nearly all actives have a fitted effect of over 60% in size
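GFP-positive cell count by laser-scanning cytometry (objects 20–120 um) after 30 h, 37 C compound exposure of murine LDR cells; reporter is CMV-GFP integrated at a silenced locus, inducible by HDAC or DNMT inhibitors.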
HTT ATP protect = protects HTT-Q103 PC12 cells, measured by ATP | PC12 HTT-Q103 induced, cytoprotection, ATP luminescence, 40 h | Potency, µM (top dose mostly 56.4 µM), actives largely listed as activators | 230,000 compounds, 0.14% hits; note: nearly all actives have a fitted effect of over 45% in size
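PC12 cells stably carrying ecdysone-inducible Htt exon 1 (Q103)–GFP were induced with 100 nM tebufenozide (final) alongside library compounds in a dose series. Cytoprotection was scored as retained ATP by ATPlite luminescence.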
Large screens that a line does not name were inactive; ! = not confirmed by another sample. Unless noted, calls come from the whole dose curve; as a rule, active = well fitted curve in the direction sought with a large enough effect; inconclusive = small, poorly fitted or top-dose-only effect, or another doubt; inactive = no such curve, though single readings can be large; an effect the other way counts as inactive or inconclusive.

COc1ccc(C)cc1NC(=O)C(OC(=O)c1cc(C)oc1C)c1ccccc1 (centres undefined)	HTT aggregate inconclusive
Oc1ccc(N=Nc2ccccc2)cc1	none (no result: HTT aggregate, Epigenetic derep, HTT ATP protect)
Cc1ccc(NC(=O)N(CCCN2CCOCC2)Cc2cccs2)cc1C	none
Cc1cc(NC(=O)CSCC(=O)N2CCN(c3cccc(C)c3C)CC2)no1	none (no result: HTT aggregate, Epigenetic derep, HTT ATP protect)
C=CCN1CCc2c(cc(O)c(O)c2Cl)C(c2cccc(C)c2)C1 (centres undefined)	none (no result: HTT aggregate, PINK1 expr mod)
CC(=O)c1ccc(N2CCN(C(=S)Nc3ccc(Oc4ccccc4)cc3)CC2)cc1	HTT aggregate 13µM
S=C(NC1CCCCC1)N1CCc2ccccc2C1	HTT aggregate 7.1µM (no result: HTT ATP protect)
O=C(/C=C/c1ccco1)Oc1cc(Br)cc(/C=N/NC(=O)c2ccccc2O)c1	HTT aggregate 2.2µM, PINK1 expr mod inconclusive
O=C(NC1CCCCC1)c1sc(=S)n2c1[nH]c(=O)c1ccccc12	HTT aggregate inconclusive, PINK1 expr mod 25µM
O=C(Nc1cccc(F)c1)c1ccc(-c2ccccc2Cl)o1	PINK1 expr mod inconclusive (no result: HTT ATP protect)
COc1cc([N+](=O)[O-])cc(/C=N/NC(=O)c2ccc(C)nc2)c1O	HTT aggregate inconclusive
CN1CCN(C(=S)NC(=O)c2ccc(C(C)(C)C)cc2)CC1	none
CCCNc1nc2c(c(=O)n(C)c(=O)n2C)n1CCc1ccccc1	HTT aggregate inconclusive
COc1ccc(/C=C(/NC(=O)c2cccc([N+](=O)[O-])c2)C(=O)O)cc1	none
O=C(NCc1ccco1)c1nc2c(nnn2Cc2cccc(Cl)c2)c(=O)[nH]1	HTT ATP protect 4.5µM
CCOC(=O)c1c(/N=C/N(C)C)sc(/C=N/Nc2ccccc2)c1-c1ccccc1	Epigenetic derep 10µM (no result: HTT ATP protect)
CCOC(=O)c1c(-c2cccs2)csc1NC(=O)C(C)(C)C	HTT aggregate 14µM
CCOC(=O)N1CCC(Nc2ncnc3c2cnn3-c2ccc(C)cc2C)CC1	HTT aggregate 12.6µM
CCOc1ccc(CN2CCN(Cc3cc4c(cc3Cl)OCO4)CC2CCO)cc1 (centres undefined)	none
COc1ccc(CCNC(=O)C2CCN(S(C)(=O)=O)CC2)cc1OC	none
CCC(c1nnnn1Cc1ccco1)N(CCc1ccccc1)Cc1cc2cc(C)ccc2[nH]c1=O (centres undefined)	HTT aggregate 28µM
N=c1n(CC(=O)c2ccc(Br)cc2)c2ccccc2n1Cc1ccccc1	none (no result: HTT aggregate, Epigenetic derep, HTT ATP protect)
COc1ccc(N2Cc3ccccc3C2)cc1Cl	none
COCCCNC1=C(Cl)C(=O)c2ccccc2C1=O	none
COc1ccc(S(=O)(=O)N2CCN(c3ccccc3F)CC2)cc1-c1noc(C)n1	Epigenetic derep 1.12µM (no result: HTT aggregate, HTT ATP protect)
CCOC(=O)c1c(NC(=O)c2cc(=O)c3c(C)cc(C)cc3o2)sc(C)c1C	none (no result: HTT aggregate, HTT ATP protect)
O=C(Nc1ccc(Cl)cc1)c1cc(S(=O)(=O)N2CCOCC2)cs1	HTT aggregate 10µM
O=C(NN1C(=O)c2ccccc2NC1c1ccc([N+](=O)[O-])o1)c1ccccc1 (centres undefined)	HTT aggregate inconclusive
CCc1nc(SCC(=O)Nc2nc3c(s2)CCCC3)c2ccccc2n1	HTT ATP protect 25µM (no result: HTT aggregate)
CC[n+]1c(/C=C/Nc2ccccc2)sc2ccccc21	HTT aggregate 11.2µM
C=CCNc1ncnc2c1cnn2-c1ccc(C)cc1C	none
CCC(CO)Nc1ncc([N+](=O)[O-])cc1C#N (centres undefined)	none
CCN(CC)S(=O)(=O)c1cccc(NC(=O)C2SC(=Nc3ccc(C)cc3C)C(C(=O)NCC3CCCO3)=C2N)c1 (centres undefined)	PINK1 expr mod 25µM
O=C(N/N=C/c1cnc(N2CCCCC2)s1)c1ccc(Cl)cc1	PINK1 expr mod 28µM
COC(=O)C[C@H](NC(=O)Cn1cnc2c(OCc3ccccc3)ncnc21)C(=O)OC	none (no result: HTT aggregate, Epigenetic derep, HTT ATP protect)
Cc1ccc(N=C2NC(=O)/C(=C\c3ccsc3)S2)c(C)c1	none
CCc1nc(-c2cc(S(=O)(=O)N3CCN(c4ccccc4F)CC3)ccc2OC)no1	none (no result: HTT aggregate, HTT ATP protect)
N#CC(C#N)=NNc1ccc(S(=O)(=O)N2CCCCC2)cc1	HTT aggregate 20µM, PINK1 expr mod inconclusive
CC(C)C[C@@H](/C=C/S(C)(=O)=O)NC(=O)[C@H](CC(C)C)NC(=O)[C@H](CC(C)C)NC(=O)OCc1ccccc1	Epigenetic derep 6.3µM (no result: HTT aggregate, PINK1 expr mod)
